Shown are actives, neighbours in structure and some others; about 4% of the full set was active somewhere.
tim10-1 inh – inhibits growth of tim10-1 mutant yeast. inhibition, % at 20 µM. actives 2.2% (n = 330,000). S. cerevisiae tim10-1 ts strain growth, BacTiter-Glo, 24 h;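 active = inhibition of at least 40%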;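 also: mutant grown at 25 °C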
TIM10 inh – inhibits growth of TIM10 yeast strain | S. cerevisiae TIM10 strain growth, BacTiter-Glo luminescence, 24 h | inhibition, % at 10 µM | actives 1.4% (n = 330,000);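 active = inhibition of 40% or more at the single tested concentration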;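 also: wild-type TIM10 isogenic control strain grown at permissive 25 °C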
NLRP3 yeast inh – NALP3 inhibition in yeast; AID 2825; actives 0.39% (n = 330,000); inhibition, % at 10 µM; Yeast reconstituted NLRP3/ASC/caspase-1, beta-gal luminescence, 24 h;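 active = inhibition of 50% or more; inactive = inhibition below 50%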
tim23-1 inh – inhibits growth of tim23-1 mutant yeast; inhibition, % at 20 µM; actives 1.3% (n = 330,000); S. cerevisiae tim23-1 growth, BacTiter-Glo luminescence, 24 h;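 active = growth inhibition of the mutant yeast at or above 50%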;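 also: temperature-sensitive mutant grown at 25 °C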
NALP1 yeast inh – NALP1 inhibition; AID 2071; inhibition, % at 10 µM; S. cerevisiae NALP1/ASC/caspase-1 growth, X-gal OD620, 72 h; actives 0.61% (n = 280,000); in the data active = inhibition mostly above about 24%, no sharp cut-off; inactive = mostly below about 32%
TIM10 conf – TIM10 yeast growth inhibition, confirmed | shares compounds with TIM10 inh | S. cerevisiae tim10 strain growth, BacTiter-Glo luminescence, 24 h | inhibition, % at 10 µM | actives 63% (n = 4,600);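 active = inhibition of yeast growth at or above a set limit in either of two replicates at 10 µM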; also: this counterscreen used the strain with wild-type TIM10
Hits are given with their value; i = inactive; nt = no result shown.

SMILES	tim10-1 inh	TIM10 inh	NLRP3 yeast inh	tim23-1 inh	NALP1 yeast inh	TIM10 conf
N#CC1=C(N)OC2=C(C(=O)CC(c3ccccc3)C2)C1c1ccc2c(c1)OCO2 (stereo not drawn)	i	i	i	i	i	nt
Cc1ccc(Cn2c(O)c(N=O)c3ccccc32)cc1	i	i	i	i	i	nt
COc1ccc2oc(C(=O)OCC(=O)NC(C)c3ccccc3)c(C)c2c1 (stereo not drawn)	i	i	i	i	i	nt
CCC(C)NC(=O)c1cc2cc3ccc(OC)cc3nc2s1 (stereo not drawn)	i	46	i	i	i	i
CCC(C)n1c(SCC(=O)Nc2cc(C(C)(C)C)nn2-c2ccccc2)nc2ccccc2c1=O (stereo not drawn)	i	40.7	i	i	i	i
COc1ccc(N2C(=O)CC(N3CCN(c4cccc(Cl)c4)CC3)C2=O)cc1 (stereo not drawn)	i	i	i	i	i	nt
O=C(NC(=S)NCc1ccco1)c1ccccc1	i	i	i	i	i	nt
C/C(CCC(C)C)=N\Nc1ccc(S(N)(=O)=O)cc1[N+](=O)[O-]	i	75	i	i	i	i
N/C(=N\OC(=O)/C=C/c1ccccc1Cl)c1ccccn1	i	51	i	i	i	55
O=C(COc1ncnc2cc(Cl)ccc12)c1ccc2c(c1)OCCO2	i	i	i	i	nt	nt
O=C(c1cccc(Oc2c(Cl)cccc2[N+](=O)[O-])c1)N1CCOCC1	i	i	i	i	i	nt
CCC1(CC)NC(=O)N(CC(=O)OC(C)C(=O)Nc2cc([N+](=O)[O-])ccc2OC)C1=O (stereo not drawn)	i	i	i	i	i	nt
COc1ccc(S(=O)(=O)N2CCN(C(=O)CCNC(=O)c3ccccc3Cl)CC2)cc1	i	i	i	i	nt	nt
FC(F)(F)c1ccc(NC(=S)NCc2ccccc2)cc1	i	45	i	i	i	47
Cc1ccc(C[n+]2ccccc2)cc1	i	i	i	i	nt	nt
Cc1ccc2c(c1)C(=O)CCCCC(=O)N2	i	i	i	i	nt	nt
CCCS(=O)(=O)C/C(N)=N/OC(=O)c1ccc(Cl)cc1	i	i	i	i	i	nt
Cc1nnc(-c2ccc(Cl)cc2)[nH]c1=O	i	i	i	i	i	nt
N#C/C(=N\Nc1ccccc1)C(N)=S	i	i	i	i	i	nt
Cc1ccc2nc(Cl)c3nnnn3c2c1	i	55	i	i	i	71
FC(F)Oc1ccc(NC(=S)NC23CC4CC(CC(C4)C2)C3)cc1	i	52	i	i	i	35
COc1cc(/C=C(\C#N)C(=O)Nc2cccc3ncccc23)cc(OC)c1OC	i	42	i	i	i	i
COc1ccc2cc3cc(C(=O)NCCCN4CCC(C)CC4)oc3nc2c1	i	77	i	i	i	68
O=C(NCCSc1ccccc1)c1ccc(Br)cc1	i	i	i	i	i	nt
COC(=O)c1sc(-c2ccc(Cl)cc2)cc1N	i	i	i	i	i	nt
SMILES	tim10-1 inh	TIM10 inh	NLRP3 yeast inh	tim23-1 inh	NALP1 yeast inh	TIM10 conf
Cc1[nH]c(=S)sc1Cc1ccc(Cl)c(Cl)c1	i	42	i	i	i	i
COc1ccc2cc3cc(C(=O)NCCc4ccc(OC)c(OC)c4)oc3nc2c1	i	55	i	i	i	i
CC(C)Oc1ccc(C(=O)Nc2ccc(N(C)C)cc2)cc1	i	50	i	i	i	i
COc1ccc2cc3cc(C(=O)N4CCN(C5CCCCC5)CC4)oc3nc2c1	i	64	i	i	i	46
C#CCNc1c2c(nc3ncnn13)CC(C)CC2 (stereo not drawn)	i	i	i	i	nt	nt
CN(c1ccccc1)S(=O)(=O)c1nnc(NC(=O)C2CCCCC2)s1	i	i	i	i	i	nt
Cc1ccn2c(c1)nc(=O)c1cc(S(=O)(=O)N3CCCCC3)ccc12	i	i	i	i	i	nt
COc1cc(CNC2CCCC2)c(Br)cc1OC1CCCC1	i	i	i	i	i	nt
C=CCn1c(-c2csc3c2CCC(C)C3)n[nH]c1=S (stereo not drawn)	i	43	i	i	i	i
Cc1ccc2c(C)c(C(=O)NCCc3ccco3)oc2c1C	i	97	i	i	i	i
O=C(Nc1ccc2c(c1)nc1n2CCOC1)c1ccco1	i	47	i	i	i	i
Cc1c(C)c(C)c2[nH]c(-c3ccc4c(c3)OCO4)nc2c1C	i	81.7	i	i	i	87.2
O=c1oc2cc(Oc3ccc(C(F)(F)F)cc3[N+](=O)[O-])ccc2c2c1CCC2	i	i	i	i	i	nt
CC(C)c1ccc(NC(=O)COC(=O)c2cc(=O)[nH]c3ccccc23)cc1	i	i	i	i	nt	nt
COc1cc2c(cc1NC(=O)c1cccc(S(=O)(=O)N(C)C)c1)oc1ccccc12	i	i	i	i	i	nt
CC1CCCC(NC(=O)COC(=O)c2n[nH]c3ccccc23)C1C (stereo not drawn)	i	i	i	i	nt	nt
COc1ccccc1C1CCN(Cc2cccc([N+](=O)[O-])c2)CC1	i	i	i	i	i	nt
COc1cc(/C=C2\SC(=Nc3ccccc3OC)NC2=O)ccc1O	i	i	i	i	i	nt
O=C(Nc1ccc(Oc2ccc3ccccc3c2)cc1)c1ccco1	i	43	i	i	i	36
C/C(=N\OC(=O)c1ccc(Cl)c(Cl)c1)c1sc(C)nc1C	i	i	i	i	i	nt
Cc1nc(-c2ccccn2)nc(SCC(=O)c2ccc(F)cc2)c1Cl	i	41	i	i	nt	42
Cc1ccc(S(=O)(=O)N2CCN(C(=O)CSc3nc(N)cc(=O)[nH]3)CC2)c(C)c1	i	i	i	i	i	nt
CCNC(=S)N/N=C/c1cccc(/C=N/NC(=S)NCC)c1	i	i	i	i	i	nt
Cc1nnc(NC(=O)c2cccc(F)c2)s1	i	i	i	i	i	nt
CCc1ccc(/C=C2\SC(N3CCCC3)=NC2=O)cc1	i	44	i	i	i	41
SMILES	tim10-1 inh	TIM10 inh	NLRP3 yeast inh	tim23-1 inh	NALP1 yeast inh	TIM10 conf
O=C(/C=C/c1cccs1)c1cc(Cl)ccc1O	i	i	i	i	i	nt
O=C(CSc1nc2ccccc2o1)Nc1nccs1	i	i	i	i	i	nt
CCC1CCCCN1CCCNC(=O)c1cc2c(=O)oc3ccc(C)cc3c2s1 (stereo not drawn)	i	i	i	i	i	nt
CC(NC(=S)Nc1ccc(OC(F)F)c(Cl)c1)C(C)(C)C (stereo not drawn)	i	51	i	i	i	38
COc1ccc2nc3oc(C(=O)N4CCN(c5ccccc5F)CC4)cc3cc2c1	i	i	i	i	i	nt
CCOC(=O)/C=C/C(=O)OCC(=O)NCc1ccccc1	i	42	i	i	i	i
O=C(C1CCCN(S(=O)(=O)c2ccc(Cl)cc2)C1)N(Cc1cccs1)C1CC1 (stereo not drawn)	i	43	i	i	i	i
O=C(c1cc(COc2cccc(C(F)(F)F)c2)on1)N1CCC(Oc2cccnc2)CC1	i	43	i	i	i	43

Compound activity (PubChem BioAssay)
